Active and inactive are the calls of the source. How the source made its calls: active means hit-call score of the fitted dose curve at least 0.9, where 1 is the maximum; inactive means score below 0.9.
read-out: not listed separately; test: BSK_SAg_PBMCCytotoxicity: PBMC Cytotoxicity Assessment in the BioMAP Diversity Plus: SAg Assay (AID 2283093); details: primary human HUVEC with PBMC;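 further: PBMC viability measured as Alamar Blue reduction fluorescence at 546/580 nm; fitted both ways against DMSO so a hit may be loss or gain of signal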;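 on AC50: PBMC superantigen activated with SEB plus TSST-1 one hour after compound addition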
Method in brief: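 Alamar Blue reduction (6 h, 546/580 nm) reports PBMC cytotoxicity after 90 h superantigen activation (SEB, TSST-1; 20 ng/mL final each) with 1 h compound pre-treatment. Gain or loss of signal fitted versus DMSO.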

Structure (SMILES)	outcome	AC50
OCc1ccccc1	inactive	
CC1(C)C(=O)N(Cl)C(=O)N1Cl	inactive	
c1ccc2cc3ccccc3cc2c1	inactive	
NNC(=O)c1ccncc1		5.14 µM (active)
COc1cc2c(c(OC)c1OC)-c1ccc(OC)c(=O)cc1[C@@H](NC(C)=O)CC2	inactive	
Cn1cc[nH]c1=S	inactive	
OCCNCCO	inactive	
O=C(O)[C@H](O)[C@@H](O)C(=O)O	inactive	
c1ccc2ncccc2c1	inactive	
O=C(O)c1cccc(C(=O)O)c1	inactive	
CCCCOC(=O)c1ccccc1	inactive	
O=S1(=O)CCCO1	inactive	
CCCCN1C(=O)[C@@H]([C@H](O)C2CCCCC2)NC(=O)C12CCN(Cc1ccc(Oc3ccc(C(=O)O)cc3)cc1)CC2	inactive	
OC(O)(C(F)C(O)(O)C(F)(F)F)C(F)(F)F	inactive	
OCCC(F)(F)C(F)(F)C(F)(F)C(F)(F)F	inactive	
O=S(=O)(O)c1ccc(N=Nc2c(O)ccc3cc(S(=O)(=O)O)ccc23)cc1	inactive	
OC(CCl)CCl	inactive	
NC(=O)N1c2ccccc2C=Cc2ccccc21	inactive	
CCCCCCCCCCCCCCO		30.3 µM (active)
CCCCC(CC)C(=O)OCCOCCOCCOC(=O)C(CC)CCCC (centres undefined)	inactive	
CC(C)CCCCCCOC(=O)C1CCCCC1C(=O)OCCCCCCC(C)C (centres undefined)		3.51 µM (active)
O=C(Cl)C(F)(F)C(F)(F)C(F)(F)C(=O)Cl	inactive	
OC(Cn1cncn1)(Cn1cncn1)c1ccc(F)cc1F	inactive	
CCCc1ccccc1	inactive	
C[C@@H](Oc1ccc(CNC(=O)c2cccnc2Oc2ccc3c(c2)OCO3)c(F)c1)C(=O)O	inactive	
OCC(CO)(CO)CO	inactive	
O=C(O)c1cccc(C[C@@H]2COc3ccc(OCc4nc5cc(F)ccc5s4)cc3[C@@H]2O)c1	inactive	

read-out: Interleukin-8 (IL8), CXCL8 (gene 3576); test: BSK_SAg_IL8: BioMAP Diversity Plus: SAg Assay for Interleukin-8 (IL8) Biomarker Activity (AID 2283094); details: primary human HUVEC with PBMC; actives raise or lower the signal
Method in brief: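 Primary human endothelial cells with PBMC, exposed 24 h; IL-8 determined by ELISA, analysed bidirectionally relative to DMSO.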

Structure (SMILES)	outcome	AC50
OCc1ccccc1	inactive	
CC1(C)C(=O)N(Cl)C(=O)N1Cl	inactive	
c1ccc2cc3ccccc3cc2c1	inactive	
NNC(=O)c1ccncc1	inactive	
COc1cc2c(c(OC)c1OC)-c1ccc(OC)c(=O)cc1[C@@H](NC(C)=O)CC2	inactive	
Cn1cc[nH]c1=S	inactive	
OCCNCCO	inactive	
O=C(O)[C@H](O)[C@@H](O)C(=O)O	inactive	
c1ccc2ncccc2c1	inactive	
O=C(O)c1cccc(C(=O)O)c1	inactive	
CCCCOC(=O)c1ccccc1	inactive	
O=S1(=O)CCCO1	inactive	
CCCCN1C(=O)[C@@H]([C@H](O)C2CCCCC2)NC(=O)C12CCN(Cc1ccc(Oc3ccc(C(=O)O)cc3)cc1)CC2	inactive	
OC(O)(C(F)C(O)(O)C(F)(F)F)C(F)(F)F	inactive	
OCCC(F)(F)C(F)(F)C(F)(F)C(F)(F)F	inactive	
O=S(=O)(O)c1ccc(N=Nc2c(O)ccc3cc(S(=O)(=O)O)ccc23)cc1	inactive	
OC(CCl)CCl	inactive	
NC(=O)N1c2ccccc2C=Cc2ccccc21	inactive	
CCCCCCCCCCCCCCO		31.8 µM (active)
CCCCC(CC)C(=O)OCCOCCOCCOC(=O)C(CC)CCCC (centres undefined)	inactive	
CC(C)CCCCCCOC(=O)C1CCCCC1C(=O)OCCCCCCC(C)C (centres undefined)	inactive	
O=C(Cl)C(F)(F)C(F)(F)C(F)(F)C(=O)Cl	inactive	
OC(Cn1cncn1)(Cn1cncn1)c1ccc(F)cc1F	inactive	
CCCc1ccccc1	inactive	
C[C@@H](Oc1ccc(CNC(=O)c2cccnc2Oc2ccc3c(c2)OCO3)c(F)c1)C(=O)O	inactive	
OCC(CO)(CO)CO	inactive	
O=C(O)c1cccc(C[C@@H]2COc3ccc(OCc4nc5cc(F)ccc5s4)cc3[C@@H]2O)c1	inactive	

From PubChem BioAssay (EPA / NIEHS)
